Data: PubChem BioAssay AID1479 (National Center for Advancing Translational Sciences (NCATS), 2009)
In all, about 280,000 compounds went through this assay and about 820 (0.29%) were called active. Not shown: some 1% with an inconclusive outcome. The call rests on the fitted dose curve; in most records, active means well fitted curve in either direction with a large enough effect; inconclusive means small, poorly fitted or top-dose-only effect; inactive means flat fitted curve, though single readings scatter. What follows is part of a selection rich in actives, with near analogues and random picks from the rest.

Assay: Total Fluorescence Counterscreen for Inhibitors of the Interaction of Thyroid Hormone Receptor and Steroid Receptor Coregulator 2
Details: TRb/SRC2 Texas Red total fluorescence interference; series mostly up to 106 µM; fluorescence change, negative = quenching: at the top concentration
In short: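 Flags fluorescent or light-absorbing compounds by total fluorescence, S + 2P, at 555 nm excitation and 632 nm emission. Mixture: 20 nM Texas Red SRC2 peptide, 0.6 uM human TRb LBD, 1 uM T3, 5% DMSO; compound exposure 5 h at ambient temperature.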
On the % scale 0 is the no-effect control and ±100 the full control effect; potency means the concentration at half of the fitted maximal effect; tags describe the fitted curve by direction and shape or compound fluorescence and quenching.

SMILES | fluorescence change, negative = quenching | Potency
Cc1ccc(C)c(N2CCN(C(c3ccccc3)c3nnc(-c4ccccc4)o3)CC2)c1 (configuration not stated) | 0.0308% (inactive) | 
COc1ccccc1NC(=O)c1cc(C2CC2)nc2c1c(C)nn2-c1ccc(C)cc1 | -0.295% (inactive) | 
Cc1c2cnn(-c3ccccc3)c(=O)c2c(C)n1C(C)C(=O)Nc1ccc(Br)cc1F (configuration not stated) | -3% (inactive) | 
COc1ccc(OC)c(CN2C(=O)CCC2(C)C(=O)NC2CCCCCC2)c1 (configuration not stated) | -0.653% (inactive) | 
COc1ccccc1NC(=O)CN1C(=O)c2ccccc2Sc2ccc(C(=O)N3CCCC3)cc21 | -6.38% (inactive) | 
CN1c2ccc(Cl)cc2-c2nc(SCC(=O)Nc3cc(F)ccc3F)ncc2S1(=O)=O | 0.99% (inactive) | 
Clc1nc(Cl)c(Cl)c(Cl)c1Cl | -4.5% [at 201 µM] (inactive) | 
COc1cccc(CNC(=O)Cc2csc3nc(-c4ccccc4)cn23)c1 | -5.57% (inactive) | 
CSc1ccccc1NC(=O)CCS(=O)(=O)c1nc(-c2cccs2)cc(C(F)(F)F)n1 | -0.205% (inactive) | 
COc1cccc(CN2C(=O)CCC2(C)C(=O)NC2CCCCCC2)c1 (configuration not stated) | 1.09% (inactive) | 
COc1ccc(OC)c(NC(=O)CSC2=Nc3ccccc3C3=NC(CC(=O)NCCc4ccccc4)C(=O)N23)c1 (configuration not stated) | -2.61% (inactive) | 
COc1cccc(CNC(=O)c2ccc3c(c2)N(Cc2ccc(C(F)(F)F)cc2)C(=O)c2ccccc2S3)c1OC |  | 31.6 µM [quencher] (active)
CCCCCCCCCCCCCCCC | -2.34% [at 201 µM] (inactive) | 
Cc1ccc(NC(=O)c2ccc(CN3CC(=O)N4CCCCC4C3=O)cc2)c(Cl)c1 (configuration not stated) |  | 70.8 µM [quencher] (active)
Cc1ccccc1CN1C(=O)c2ccccc2Sc2ccc(C(=O)NCCCN3CCOCC3)cc21 | 0.0604% (inactive) | 
CCOc1ccc(N2CC(C)Cn3c2nc2c3c(=O)n(Cc3c(F)cccc3Cl)c(=O)n2C)cc1 (configuration not stated) | -2.1% (inactive) | 
CCOCCCNC(=O)c1c(NC(=O)c2nc(SC)ncc2Cl)sc2c1CCCC2 | 8.52% (inactive) | 
Cc1ccccc1CNC(=O)C1CCCN(S(=O)(=O)N(C)c2ccc(F)cc2)C1 (configuration not stated) | -1.26% (inactive) | 
Cc1ccc(/C=N/NC(=S)Nc2cccc(S(=O)(=O)N(C)C)c2)o1 | -2.71% (inactive) | 
Cc1ccc(N)c(S(=O)(=O)O)c1 | -6.26% [at 201 µM] (inactive) | 
COc1ccc(-c2nnc(SCC(=O)Nc3ccc(C(C)C)cc3)nc2-c2ccc(OC)c(OC)c2)cc1OC | 0.883% (inactive) | 
CCn1c(=O)cc(OCC(=O)Nc2cc(Cl)c(OC)cc2OC)c2ccccc21 | -3.2% (inactive) | 

SMILES | fluorescence change, negative = quenching | Potency
COc1ccc(CNC(=O)Cc2coc3ccc(C(C)C)cc23)cc1 | -20.8% (inactive) | 
CC(NC(=O)c1cc2c(=O)n3ccccc3nc2n(C(C)C)c1=N)c1ccccc1 (configuration not stated) | -1.91% (inactive) | 
N#C/C(=C\c1ccc(N2CCOCC2)o1)C(=O)N1CCOCC1 | 0.512% (inactive) | 
COc1ccc(CCNC(=O)CCCCn2c(=O)c3ccccc3n(Cc3ccccc3C)c2=O)cc1OC | 10.7% (inactive) | 
O=C(Nc1ccc2nccnc2c1)c1ccco1 | -2.35% (inactive) | 
CCc1nnc2c3ccccc3nc(N3CCN(c4ccc(C)cc4C)CC3)n12 | -3.56% (inactive) | 
CCN(CC)S(=O)(=O)c1ccc2c(c1)nc(CN(C)C(=O)Nc1ccc(Cl)cc1)n2C | 0.355% (inactive) | 
COc1c(O)c2c(=O)cc(OC)c3c4c(OC)cc(=O)c5c(O)c(OC)c6c(c(c1C[C@@](C)(O)[C@H]6C(C)=O)c23)c54 |  | 44.7 µM [fluorescent] (active)
CN(Cc1ccccc1)C(=O)CCS(=O)(=O)c1cc(Br)cc2c1N(C(=O)C1CC1)CC2 | -2.08% (inactive) | 
CCCSc1nc2sc3c(c2c(=O)n1-c1cccc(Br)c1)CC(C)(C)OC3 | -1.43% (inactive) | 
CCOc1ccc2nc(N3CCCC(C(=O)Nc4cc(C)ccc4C)C3)sc2c1 (configuration not stated) |  | 20 µM [quencher] (active)
CN(C)S(=O)(=O)c1cccc(NC(=S)NCc2ccc3c(c2)OCO3)c1 | -3.31% (inactive) | 
COc1ccccc1NC(=O)c1cc(S(=O)(=O)NCCc2ccccc2)ccc1F | -1.18% (inactive) | 
CCc1ccccc1NC(=O)Cn1c(=O)n(-c2cccc(C)c2)c(=O)c2c1c1cc(OC)ccc1n2C | -1.44% (inactive) | 
O=C(NCCCN1CCN(c2cccc(Cl)c2)CC1)c1nnc(Cc2ccc(F)cc2Cl)o1 | -0.155% (inactive) | 
O=C(CC1N=C2c3ccccc3N=C(SCc3cccc(Cl)c3)N2C1=O)NCc1ccc2c(c1)OCO2 (configuration not stated) | -0.205% (inactive) | 
Cc1ccccc1C(=O)N(Cc1ccc(N(C)C)cc1)CC1CCCO1 (configuration not stated) | 0.685% (inactive) | 
CCC(=O)Nc1cccc(C(=O)OCc2cc(=O)n3nc(CC)sc3n2)c1 | -0.224% (inactive) | 
CC(Nc1ccc(-c2nc(-c3ccco3)no2)cc1[N+](=O)[O-])c1ccccc1 (configuration not stated) | -1.44% (inactive) | 
COc1ccc2c(c1)C=CC1(O2)N(CCO)c2ccccc2C1(C)C (configuration not stated) |  | 50.1 µM [fluorescent] (active)
O=C(Cn1c(=O)nc(-c2ccccc2)c2cc(Cl)ccc21)NCc1ccc(Cl)cc1 | -1.77% (inactive) | 
COc1ccccc1N1CCN(c2ncnc3onc(-c4ccc(F)cc4)c23)CC1 | -4.64% (inactive) | 

SMILES | fluorescence change, negative = quenching | Potency
CCOc1cc(C2c3c(-c4ccc(Br)cc4)n[nH]c3C(=O)N2c2ccc(Cl)cc2)ccc1O (configuration not stated) | 0.442% (inactive) | 
Cc1cccc(CSc2nc3ccncc3n2CC(=O)N(C)C2CCCCC2)c1 | -0.651% (inactive) | 
Cc1oc2ccc(O)c(CN3CCC(C)CC3)c2c1C(=O)Nc1ccccc1 | -29.7% (inactive) | 
COc1ccc(CNc2nc(-c3ccccc3)nn2C(=O)c2ccccc2OC)cc1 | 1.36% (inactive) | 
COCCNc1ncnc2c1c(-c1ccccc1)cn2-c1ccc(C)c(Cl)c1 | -0.894% (inactive) | 
O=C(Nc1nnc(S(=O)(=O)N2CCCc3ccccc32)s1)c1cccc(F)c1 | -0.796% (inactive) | 
CC(C)(C)c1ccc(NC(=O)NCc2ccco2)cc1 | -4.34% (inactive) | 
COC(=O)c1sc(=S)n(-c2ccccc2)c1N | -0.443% (inactive) | 
CC(C)CC(=O)NCC(c1ccc2c(c1)OCO2)N1CCN(c2ccc(F)cc2)CC1 (configuration not stated) | -0.0801% (inactive) | 
CCOC(=O)c1ccc(NC(=O)CCn2c(=O)oc3ccccc32)cc1 |  | 501 µM [quencher] (active)
CC(C)CC(=O)Nc1nnc(S(=O)(=O)N(C)c2ccc(Cl)cc2)s1 | -12.2% (inactive) | 
CC(=O)c1cccc(Nc2ccc3cc(S(=O)(=O)N4CCC(C)CC4)ccc3n2)c1 | -2.64% (inactive) | 
CCOC(=O)c1scc(-c2ccc(C)cc2)c1S(=O)(=O)Nc1cc(C)ccc1C | -5.89% (inactive) | 
CCn1cc2nc(SCc3cccc(F)c3)n(CCc3ccccc3)c(=O)c2n1 | -0.462% (inactive) | 
O=C(Nc1cc(C(F)(F)F)ccc1Cl)c1ccc2c(c1)CCN2S(=O)(=O)c1ccccc1 | 1.06% (inactive) | 
CCN(c1ccc(Cl)cc1)S(=O)(=O)c1nnc(NC(=O)c2ccco2)s1 | -8.1% (inactive) | 
N#C/C(=C/c1ccc(N2CCOCC2)o1)C(=O)N1CCOCC1 |  | 44.7 µM [fluorescent] (active)
Cc1ccc(-c2noc(CSc3nnc(-c4ccc(Cl)cc4)n3C)n2)cc1 | 6.15% (inactive) | 
COc1ccc(CCC(=O)NCc2ccc3c(c2)CCN3C(=O)c2ccc(F)cc2)cc1 | -12.6% (inactive) | 
Cn1c(C(=O)Nc2cccc(C(F)(F)F)c2)cc2c(=O)n3ccccc3nc21 |  | 44.7 µM [quencher] (active)
OCCC(F)(F)C(F)(F)C(F)(F)C(F)(F)C(F)(F)C(F)(F)C(F)(F)C(F)(F)F | -3.95% [at 201 µM] (inactive) | 
CCOc1cc(NC(=S)NCCCOC)c(OCC)cc1NC(=O)c1ccco1 |  | 7940 µM [quencher] (active)

SMILES | fluorescence change, negative = quenching | Potency
CC(=O)N1CCCc2cc(S(=O)(=O)N3CCC(C(=O)NCc4ccc(F)cc4)CC3)ccc21 | -33.4% (inactive) | 
CCOC(=O)c1cccc(NC(=O)c2cc(S(=O)(=O)N3CCCC(C)C3)cn2C)c1 (configuration not stated) | 0.77% (inactive) | 
COc1ccc(S(=O)(=O)NCc2cccn2Cc2cccc(C)c2)cc1Cl | -1.88% (inactive) | 
Cc1ccc(S(=O)(=O)N2CCCc3cc(NS(=O)(=O)c4cc(C)ccc4C)ccc32)cc1 | -1.28% (inactive) | 
CCCC(=O)Nc1ccc(NC(=O)c2sc3ccccc3c2Cl)cc1 |  | 1.26 µM [quencher] (active)
CC1CCCN(c2nc3c(S(=O)(=O)c4ccc(C(C)C)cc4)nnn3c3ccsc23)C1 (configuration not stated) | -1.97% (inactive) | 
CC1CCN(S(=O)(=O)c2ccc3c(c2)N(CC(=O)NCc2ccccc2Cl)C(=O)CO3)CC1 | -0.255% (inactive) | 
CCc1c(C(=O)O)c(=O)cnn1-c1ccc(Cl)cc1 | -12.7% [at 201 µM] (inactive) | 
CCc1cccc(NC(=O)Cn2nc(CC)n3c(cc4cc(C)ccc43)c2=O)c1 | -3.05% (inactive) | 
COCCCNC(=O)c1c(NC(=O)c2cc(=O)c3cc(C)c(C)cc3o2)sc2c1CCCC2 | 8.54% (inactive) | 
COc1ccc(CCN2C(=O)N(c3cccc(OC)c3)C(=O)C2CC(=O)Nc2ccccc2)cc1 (configuration not stated) | -1.82% (inactive) | 
N#C/C(=C/c1ccc(N2CCCCC2)o1)C(=O)NCCc1c[nH]c2ccccc12 | -0.527% (inactive) | 
CCOC(=O)c1ccc(NC(=O)c2csc3c2CCCCC3)cc1 | 0.898% (inactive) | 
COc1cc(NC(=O)c2cc(C3CC3)nc3c2c(C)nn3-c2ccccc2)cc(OC)c1 | -0.897% (inactive) | 
CCn1c2ccccc2c2cc(NC(=O)COc3ccc(C)cc3C)ccc21 | -2.08% (inactive) | 
CCCCNC(=O)CCNC(=O)c1ccc(C(C)(C)C)cc1 | -2.87% (inactive) | 
CCOC(=O)c1ccc(CSc2nnc3cc(C)c4ccccc4n23)cc1 |  | 1.41 µM [quencher] (active)
CCOC(=O)c1c(N)sc(C(C)=O)c1C | 1.41% (inactive) | 
CC1(C)C(=O)N(Br)C(=O)N1Br | 0.683% [at 201 µM] (inactive) | 
Cn1c(=O)[nH]c(=O)c2c1nc(NCCc1ccccc1)n2Cc1ccc(F)cc1 | -0.664% (inactive) | 
O=C(Nc1ccc(F)cc1F)c1cnn(-c2ccc(F)cc2)c1-n1cccc1 | 0.454% (inactive) | 
COc1cc2ccccc2cc1C(=O)Nc1cccc(-c2nc3ccccc3o2)c1 | 0.567% (inactive) | 

SMILES | fluorescence change, negative = quenching | Potency
Cc1csc2nc(COC(=O)c3ccc(NC(=O)COc4ccccc4F)cc3)cc(=O)n12 | -0.21% (inactive) | 
O=C(NCc1cccnc1)C(=O)NCC(c1cccnc1)N1CCN(c2ccccc2)CC1 (configuration not stated) | 6.49% (inactive) | 
COc1cccc(-c2nc(S(=O)(=O)c3ccc(C)cc3)c(NCc3ccccc3)o2)c1 | -2.77% (inactive) | 
COC(=O)c1ccc(NC(=O)CCc2c(C)nc3c(c(C)nn3-c3ccc(C)cc3)c2C)cc1 | -1.65% (inactive) | 
O=C(CN1CCSc2ccccc21)N1CCN(c2ccccc2)CC1 | -0.0734% (inactive) | 
Cc1ccc(-c2cn3c(n2)sc2cc(C(=O)NCc4cccs4)ccc23)c(C)c1 | 4.67% (inactive) | 
CC(=O)N(CCN(C(C)=O)C(C)=O)C(C)=O | -0.655% [at 201 µM] (inactive) | 
O=C(Nc1ccc2c(c1)OCCO2)c1ccc(Cl)c(S(=O)(=O)N2CCCCC2)c1 | 0.377% (inactive) | 
O=[N+]([O-])c1cccc(S(=O)(=O)N2CCCCCC2)c1 | -2.2% (inactive) | 
CCc1ccccc1NC(=O)CSc1nc(C)c(C(=O)Nc2ccccc2)c(-c2ccc(Cl)cc2)c1C#N | 1.72% (inactive) | 
Cc1ccc(-n2nc(C)c3c(C)cc(=O)n(CC(=O)Nc4ccc(C(C)C)cc4)c32)cc1 | 3.88% (inactive) | 
Fc1ccc(-c2nn(-c3ccccc3Cl)c3c2cnc2ccccc23)cc1 | 1.1% (inactive) | 
Fc1ccc(CN2CCc3nc(Nc4ccccc4)ncc3C2)cc1F | -1.99% (inactive) | 
O=C(CCSCc1ccccc1F)N1CCN(c2ccc(Cl)cc2)CC1 | -2.62% (inactive) | 
CCC(Sc1nnc(-c2ccc(OC)cc2)c(-c2ccc(OC)cc2)n1)C(=O)NC1CCCCC1 (configuration not stated) | -0.831% (inactive) | 
Cc1[nH]c2ccccc2c1C(c1ccccc1)c1cccs1 (configuration not stated) | -25.5% (inactive) | 
CCc1cccc(C)c1Nc1c(-c2ccc(N(C)C)cc2)nc2ncccn12 | 1.78% (inactive) | 
CCCN(CCC)CCNC(=O)c1ccc2c(c1)NC(=O)C(CS(=O)(=O)Cc1cccc(Br)c1)N2 (configuration not stated) | -0.748% (inactive) | 
CCn1cc(C(=O)N2CCN(c3cc(Cl)ccc3C)CC2)c(=O)c2cc(S(=O)(=O)N3CCCC3)ccc21 | -1.15% (inactive) | 
